In PubChem BioAssay (NCI) one finds growth inhibition data, which are given here for 19 compounds.

This is part of a sample that, as a whole, favours compounds with a hit. Of some 79,000 tested, about 15% had one in any assay. Values without a mark were called inactive. Calls of active or inactive are those of the source. Cut-off read from the data, not from the text of the source: active = growth inhibition above about 70%; inactive = the rest.

The nature of the experiment: NCI Yeast Anticancer Drug Screen. Data for the mec2-1 strain (AID 157). Particulars: S. cerevisiae mec2-1 strain, at 100.0 µM, hits give high values. In outline: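 Using mec2-1 yeast: add compound, measure growth, express inhibition versus vehicle-treated cultures.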
In the case of `O=C(/N=N/C(=O)Oc1ccccc1)Oc1ccccc1`, the growth inhibition is -16%.
The same measure for `COc1cc([C@@H]2c3cc4c(cc3[C@@H](NC(=O)NO)[C@H]3COC(=O)[C@H]23)OCO4)cc(OC)c1O`: 17%; for `CC1(C)CC(=O)C(/C=N/c2nc(-c3ccc(Br)cc3)cs2)=C(O)C1`: 98% (active); for `CCOC(=O)/C(=C/c1cccc(Cl)c1)N(CC)CC`: 95% (active).
The same measure for `CC(C)OC(=O)NNc1cccc(Cl)c1`: 98% (active); for `CCC(=O)C1=C(O)c2cc(OC)ccc2CC1C(=O)OC` (centres undefined): 35%.
The same measure for `O=S(=O)(NC1CCCC(c2ccccc2)C1)c1ccccc1` (centres undefined): 82% (active).
Consider `COc1ccc2nc3cccc([N+](=O)[O-])c3c(NCCCCCC(=O)O)c2c1`, for which the growth inhibition was 99% (active).
`CCO/C=C1\SC(=S)N(c2ccc(OCC)cc2)C1=O`: the growth inhibition was 26%.
The same measure for `COc1cc(OC)c(CSCC(NC(=O)OCC2c3ccccc3-c3ccccc32)C(=O)O)c(OC)c1` (centres undefined): 98% (active); for `COC(=O)c1ccccc1N=NNc1cccc(SC)c1`: 89% (active).
For the compound `CC1=NN(C(=O)c2ccccc2O)C(=O)/C1=C/c1ccco1`, the growth inhibition was 96% (active).
For the compound `COc1ccccc1NC(=O)c1ccc(Cl)cc1`, the growth inhibition was -4%.
The same measure for `CC(C)=CCC/C(C)=C/CN1C(=O)C=CC1=O`: 100% (active); for `O=C1CSC(c2ccccc2)N1c1ccc(-c2ccc(-n3c(-c4ccccc4)nc4ccccc4c3=O)cc2)cc1` (centres undefined): 40%.
As for `N#CC1OB(O)c2ccccc21` (centres undefined), the figure is -7%; as for `O=C(NCCNCCNC(=O)c1cc(-c2ccccc2)nc2ccccc12)c1cc(-c2ccccc2)nc2ccccc12`, 5%; as for `Brc1ccc(B2Nc3ccccc3N2)cc1`, 46%.
As for `CCOP(=O)(OCC)/C(C#N)=C/c1cccc(Oc2ccccc2)c1`, the growth inhibition is 98% (active).
